# Test results taken from ChEMBL document CHEMBL1961873, “Compounds: GSK PKIS; Assays: Nanosyn kinase panel” (2012).
# “And” between values parts separate entries of the source, which are not always exact repeats. Equal entries are not always repeated.
# Tests used:
# [1] = target: Protein kinase C gamma type (Homo sapiens) (UniProt P05129); conditions: at 1 µM;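 also: each value is an averaged percent inhibition of the enzyme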
# [2] = target: T1, Protein kinase C iota type (Homo sapiens) (UniProt P41743); conditions: at 0.1 µM
# T1 sequence (whole entry): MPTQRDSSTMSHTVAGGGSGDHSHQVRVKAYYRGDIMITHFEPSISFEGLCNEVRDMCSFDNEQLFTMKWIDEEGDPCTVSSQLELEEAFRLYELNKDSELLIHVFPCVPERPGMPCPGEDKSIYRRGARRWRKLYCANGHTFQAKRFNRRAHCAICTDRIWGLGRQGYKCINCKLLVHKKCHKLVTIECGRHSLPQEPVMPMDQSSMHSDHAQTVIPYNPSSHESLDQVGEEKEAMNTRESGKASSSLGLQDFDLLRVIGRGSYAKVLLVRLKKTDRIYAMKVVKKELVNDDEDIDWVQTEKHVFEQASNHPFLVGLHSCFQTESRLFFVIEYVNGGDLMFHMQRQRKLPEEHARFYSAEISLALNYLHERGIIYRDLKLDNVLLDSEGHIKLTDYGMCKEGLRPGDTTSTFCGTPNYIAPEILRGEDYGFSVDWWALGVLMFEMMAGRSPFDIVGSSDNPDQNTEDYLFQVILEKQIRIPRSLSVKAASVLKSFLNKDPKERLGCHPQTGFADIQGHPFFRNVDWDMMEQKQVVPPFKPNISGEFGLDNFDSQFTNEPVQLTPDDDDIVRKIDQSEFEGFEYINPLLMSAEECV
# [3] = target: T1, Protein kinase C iota type (Homo sapiens); conditions: at 1 µM
# [4] = target: Protein kinase C theta type (Homo sapiens) (UniProt Q04759); conditions: at 0.1 µM
# Protein kinase C theta type (Homo sapiens), sequence (Q04759 whole entry, looked up): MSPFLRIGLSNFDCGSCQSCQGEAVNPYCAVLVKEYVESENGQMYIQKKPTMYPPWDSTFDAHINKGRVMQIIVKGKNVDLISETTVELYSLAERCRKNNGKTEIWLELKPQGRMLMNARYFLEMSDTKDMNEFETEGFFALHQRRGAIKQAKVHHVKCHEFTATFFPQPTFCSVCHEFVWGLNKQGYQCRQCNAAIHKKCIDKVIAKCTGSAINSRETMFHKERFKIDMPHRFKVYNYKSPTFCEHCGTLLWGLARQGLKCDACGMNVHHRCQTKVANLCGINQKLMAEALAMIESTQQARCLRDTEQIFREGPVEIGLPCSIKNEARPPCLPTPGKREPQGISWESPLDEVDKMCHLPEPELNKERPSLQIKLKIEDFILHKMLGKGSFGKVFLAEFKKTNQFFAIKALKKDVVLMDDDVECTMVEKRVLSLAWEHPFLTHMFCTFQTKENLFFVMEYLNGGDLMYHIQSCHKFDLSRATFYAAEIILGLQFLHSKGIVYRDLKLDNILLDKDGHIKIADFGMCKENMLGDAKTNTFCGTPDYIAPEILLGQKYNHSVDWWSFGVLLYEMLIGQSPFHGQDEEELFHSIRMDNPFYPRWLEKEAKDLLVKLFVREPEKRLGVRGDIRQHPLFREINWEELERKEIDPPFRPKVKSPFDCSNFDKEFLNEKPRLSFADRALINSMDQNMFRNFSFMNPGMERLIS
# [5] = target: Protein kinase C theta type (Homo sapiens) (UniProt Q04759); conditions: at 1 µM
# [6] = target: Protein kinase C beta type (Homo sapiens) (UniProt P05771); conditions: at 0.1 µM
# Protein kinase C beta type (Homo sapiens), sequence (P05771 2-671 limits assumed): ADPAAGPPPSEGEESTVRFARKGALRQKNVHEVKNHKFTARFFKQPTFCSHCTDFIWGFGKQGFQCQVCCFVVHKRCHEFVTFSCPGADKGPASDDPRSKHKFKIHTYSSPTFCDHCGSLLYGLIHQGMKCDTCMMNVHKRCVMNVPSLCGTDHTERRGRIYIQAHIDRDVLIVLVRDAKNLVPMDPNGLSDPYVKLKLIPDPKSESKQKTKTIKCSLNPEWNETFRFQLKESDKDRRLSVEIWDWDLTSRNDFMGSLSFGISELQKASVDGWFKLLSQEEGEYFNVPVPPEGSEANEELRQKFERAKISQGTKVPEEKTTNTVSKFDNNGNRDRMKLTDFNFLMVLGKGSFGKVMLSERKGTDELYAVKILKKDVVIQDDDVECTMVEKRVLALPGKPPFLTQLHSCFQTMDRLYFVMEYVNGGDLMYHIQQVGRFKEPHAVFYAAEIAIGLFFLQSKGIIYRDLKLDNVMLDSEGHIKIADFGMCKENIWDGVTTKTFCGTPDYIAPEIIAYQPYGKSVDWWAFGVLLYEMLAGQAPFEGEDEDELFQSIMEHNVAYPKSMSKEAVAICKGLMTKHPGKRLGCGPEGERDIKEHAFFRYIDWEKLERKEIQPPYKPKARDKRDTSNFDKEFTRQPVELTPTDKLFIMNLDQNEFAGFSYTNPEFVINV
# [7] = target: Protein kinase C beta type (Homo sapiens) (UniProt P05771); conditions: at 1 µM
# [8] = target: T2, Serine/threonine-protein kinase D1 (Homo sapiens) (UniProt Q15139); conditions: at 0.1 µM
# T2 sequence (whole entry): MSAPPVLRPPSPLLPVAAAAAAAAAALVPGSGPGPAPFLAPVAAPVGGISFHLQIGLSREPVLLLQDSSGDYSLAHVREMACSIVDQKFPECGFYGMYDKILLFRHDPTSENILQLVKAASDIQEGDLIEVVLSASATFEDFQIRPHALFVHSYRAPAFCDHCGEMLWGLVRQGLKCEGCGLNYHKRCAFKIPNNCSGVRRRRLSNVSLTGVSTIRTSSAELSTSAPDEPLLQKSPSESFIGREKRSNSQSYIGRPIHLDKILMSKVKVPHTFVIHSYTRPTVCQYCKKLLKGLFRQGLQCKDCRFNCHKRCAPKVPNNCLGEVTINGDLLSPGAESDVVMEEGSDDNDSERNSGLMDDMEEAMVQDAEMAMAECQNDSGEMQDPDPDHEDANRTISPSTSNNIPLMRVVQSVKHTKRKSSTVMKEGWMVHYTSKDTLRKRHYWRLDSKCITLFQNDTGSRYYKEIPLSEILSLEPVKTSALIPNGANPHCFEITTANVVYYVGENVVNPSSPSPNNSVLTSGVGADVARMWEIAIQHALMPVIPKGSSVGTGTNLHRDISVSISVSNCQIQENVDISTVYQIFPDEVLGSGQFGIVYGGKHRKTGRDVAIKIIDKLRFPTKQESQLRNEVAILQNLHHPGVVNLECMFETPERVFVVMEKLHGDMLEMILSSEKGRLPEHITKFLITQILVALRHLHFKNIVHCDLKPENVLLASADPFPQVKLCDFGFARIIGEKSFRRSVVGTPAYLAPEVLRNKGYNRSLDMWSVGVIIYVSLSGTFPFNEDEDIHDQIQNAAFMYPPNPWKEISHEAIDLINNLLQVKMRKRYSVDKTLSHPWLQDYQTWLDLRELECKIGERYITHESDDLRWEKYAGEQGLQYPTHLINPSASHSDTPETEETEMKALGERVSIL
# [9] = target: T2, Serine/threonine-protein kinase D1 (Homo sapiens); conditions: at 1 µM
# [10] = target: T3, Serine/threonine-protein kinase D2 (Homo sapiens) (UniProt Q9BZL6); conditions: at 0.1 µM
# T3 sequence (whole entry): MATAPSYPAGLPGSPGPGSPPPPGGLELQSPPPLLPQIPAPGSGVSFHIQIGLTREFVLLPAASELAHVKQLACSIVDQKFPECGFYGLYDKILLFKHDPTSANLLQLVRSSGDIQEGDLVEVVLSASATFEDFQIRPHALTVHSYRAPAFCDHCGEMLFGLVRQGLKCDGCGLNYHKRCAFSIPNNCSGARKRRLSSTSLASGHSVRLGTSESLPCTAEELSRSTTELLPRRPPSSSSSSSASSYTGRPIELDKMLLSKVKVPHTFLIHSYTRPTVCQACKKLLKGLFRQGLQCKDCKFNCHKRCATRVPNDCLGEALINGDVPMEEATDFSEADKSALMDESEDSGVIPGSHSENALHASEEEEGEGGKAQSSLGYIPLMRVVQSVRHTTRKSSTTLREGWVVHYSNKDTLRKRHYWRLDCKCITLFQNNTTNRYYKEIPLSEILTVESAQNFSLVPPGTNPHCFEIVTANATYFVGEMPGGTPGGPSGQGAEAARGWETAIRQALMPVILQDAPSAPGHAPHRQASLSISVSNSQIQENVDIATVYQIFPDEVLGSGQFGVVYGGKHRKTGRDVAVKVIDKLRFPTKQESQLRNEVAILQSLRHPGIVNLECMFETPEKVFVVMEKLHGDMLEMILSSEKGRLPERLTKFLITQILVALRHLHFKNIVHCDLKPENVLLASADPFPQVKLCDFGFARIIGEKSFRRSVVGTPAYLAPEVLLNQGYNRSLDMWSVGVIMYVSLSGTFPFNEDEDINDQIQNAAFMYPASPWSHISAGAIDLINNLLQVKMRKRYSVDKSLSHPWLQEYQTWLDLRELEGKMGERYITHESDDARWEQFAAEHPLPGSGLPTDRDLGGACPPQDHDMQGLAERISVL
# [11] = target: T3, Serine/threonine-protein kinase D2 (Homo sapiens); conditions: at 1 µM
# [12] = target: T4, Serine/threonine-protein kinase D3 (Homo sapiens) (UniProt O94806); conditions: at 0.1 µM
# T4 sequence (whole entry): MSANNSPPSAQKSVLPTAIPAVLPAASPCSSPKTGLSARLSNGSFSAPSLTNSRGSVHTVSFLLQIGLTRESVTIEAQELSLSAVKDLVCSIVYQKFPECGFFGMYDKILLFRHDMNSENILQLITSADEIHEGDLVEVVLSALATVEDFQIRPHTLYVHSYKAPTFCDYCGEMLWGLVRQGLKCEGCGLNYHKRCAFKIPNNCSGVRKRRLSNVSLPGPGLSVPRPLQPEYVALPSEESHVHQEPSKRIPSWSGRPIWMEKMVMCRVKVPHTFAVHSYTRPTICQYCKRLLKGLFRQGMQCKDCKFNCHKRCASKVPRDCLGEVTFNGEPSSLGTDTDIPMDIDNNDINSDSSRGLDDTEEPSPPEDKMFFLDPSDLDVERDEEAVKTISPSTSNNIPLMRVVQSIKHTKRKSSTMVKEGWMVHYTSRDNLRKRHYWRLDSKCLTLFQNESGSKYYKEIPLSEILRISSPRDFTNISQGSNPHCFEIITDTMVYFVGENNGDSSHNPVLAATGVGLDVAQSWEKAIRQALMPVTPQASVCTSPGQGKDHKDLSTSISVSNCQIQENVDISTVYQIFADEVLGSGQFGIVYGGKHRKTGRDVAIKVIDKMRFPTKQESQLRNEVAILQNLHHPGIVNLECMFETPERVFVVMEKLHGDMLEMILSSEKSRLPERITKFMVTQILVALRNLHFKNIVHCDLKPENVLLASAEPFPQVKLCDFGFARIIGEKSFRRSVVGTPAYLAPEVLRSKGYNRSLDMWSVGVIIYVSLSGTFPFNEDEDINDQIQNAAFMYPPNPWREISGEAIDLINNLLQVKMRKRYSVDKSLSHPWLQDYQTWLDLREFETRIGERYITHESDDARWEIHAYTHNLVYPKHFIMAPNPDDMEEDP
# [13] = target: T4, Serine/threonine-protein kinase D3 (Homo sapiens); conditions: at 1 µM
# [14] = target: T5, cGMP-dependent protein kinase 1 (Homo sapiens) (UniProt Q13976); conditions: at 0.1 µM
# T5 sequence (whole entry): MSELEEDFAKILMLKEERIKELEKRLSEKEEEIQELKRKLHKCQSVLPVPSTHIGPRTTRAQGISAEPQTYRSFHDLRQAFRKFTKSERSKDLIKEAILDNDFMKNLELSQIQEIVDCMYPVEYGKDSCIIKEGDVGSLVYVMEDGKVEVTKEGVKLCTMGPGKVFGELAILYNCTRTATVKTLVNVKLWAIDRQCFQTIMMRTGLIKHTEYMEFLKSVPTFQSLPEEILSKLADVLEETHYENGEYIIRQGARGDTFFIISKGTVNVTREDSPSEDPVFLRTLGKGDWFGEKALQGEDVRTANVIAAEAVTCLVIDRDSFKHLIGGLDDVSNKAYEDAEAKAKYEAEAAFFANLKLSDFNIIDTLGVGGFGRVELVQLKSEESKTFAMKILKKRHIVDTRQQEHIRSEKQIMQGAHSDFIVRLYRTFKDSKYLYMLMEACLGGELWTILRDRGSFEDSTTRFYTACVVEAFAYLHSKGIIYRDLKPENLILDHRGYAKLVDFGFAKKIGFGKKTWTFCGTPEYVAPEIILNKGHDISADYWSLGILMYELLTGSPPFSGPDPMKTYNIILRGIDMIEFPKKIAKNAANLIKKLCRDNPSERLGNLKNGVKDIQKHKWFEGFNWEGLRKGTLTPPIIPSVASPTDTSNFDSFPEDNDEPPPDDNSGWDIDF
# [15] = target: T5, cGMP-dependent protein kinase 1 (Homo sapiens); conditions: at 1 µM
# [16] = target: T6, cGMP-dependent protein kinase 2 (Homo sapiens) (UniProt Q13237); conditions: at 0.1 µM
# T6 sequence (whole entry): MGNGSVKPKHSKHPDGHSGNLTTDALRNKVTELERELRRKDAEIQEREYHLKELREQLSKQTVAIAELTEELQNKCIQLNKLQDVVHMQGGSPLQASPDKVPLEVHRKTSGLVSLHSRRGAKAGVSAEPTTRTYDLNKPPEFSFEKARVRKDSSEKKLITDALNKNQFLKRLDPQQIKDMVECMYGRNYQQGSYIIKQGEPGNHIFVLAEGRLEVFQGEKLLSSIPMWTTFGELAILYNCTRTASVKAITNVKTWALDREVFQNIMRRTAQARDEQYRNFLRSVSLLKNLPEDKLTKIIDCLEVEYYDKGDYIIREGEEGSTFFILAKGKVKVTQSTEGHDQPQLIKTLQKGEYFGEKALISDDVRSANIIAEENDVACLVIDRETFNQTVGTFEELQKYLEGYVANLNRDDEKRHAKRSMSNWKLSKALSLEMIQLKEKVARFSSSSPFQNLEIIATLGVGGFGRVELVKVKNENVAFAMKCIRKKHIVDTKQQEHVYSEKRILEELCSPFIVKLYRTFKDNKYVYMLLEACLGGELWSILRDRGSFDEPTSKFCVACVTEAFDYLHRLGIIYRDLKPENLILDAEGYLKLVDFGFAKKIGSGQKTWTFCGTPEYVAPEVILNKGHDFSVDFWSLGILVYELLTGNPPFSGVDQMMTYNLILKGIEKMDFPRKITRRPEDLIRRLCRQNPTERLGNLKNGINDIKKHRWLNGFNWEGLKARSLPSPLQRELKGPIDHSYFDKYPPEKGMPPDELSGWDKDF
# [17] = target: T6, cGMP-dependent protein kinase 2 (Homo sapiens); conditions: at 1 µM
# [18] = target: T7, cAMP-dependent protein kinase catalytic subunit PRKX (Homo sapiens) (UniProt P51817); conditions: at 0.1 µM
# T7 sequence (whole entry): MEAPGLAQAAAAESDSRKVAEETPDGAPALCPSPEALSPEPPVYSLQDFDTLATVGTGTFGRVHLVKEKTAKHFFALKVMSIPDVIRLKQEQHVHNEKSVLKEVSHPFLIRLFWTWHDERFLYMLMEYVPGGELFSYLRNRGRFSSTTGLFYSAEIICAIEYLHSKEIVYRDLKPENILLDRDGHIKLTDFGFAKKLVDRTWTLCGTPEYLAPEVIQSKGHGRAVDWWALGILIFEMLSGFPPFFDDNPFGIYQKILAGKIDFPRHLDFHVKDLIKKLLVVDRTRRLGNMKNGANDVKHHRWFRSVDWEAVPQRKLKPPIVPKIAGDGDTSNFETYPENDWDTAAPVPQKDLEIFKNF
# [19] = target: T7, cAMP-dependent protein kinase catalytic subunit PRKX (Homo sapiens); conditions: at 1 µM
# [20] = target: Rho-associated protein kinase 1 (Homo sapiens) (UniProt Q13464); conditions: at 0.1 µM;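 also: values are mean percent inhibition of ROCK1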
# Rho-associated protein kinase 1 (Homo sapiens), sequence (Q13464 2-1354 limits assumed): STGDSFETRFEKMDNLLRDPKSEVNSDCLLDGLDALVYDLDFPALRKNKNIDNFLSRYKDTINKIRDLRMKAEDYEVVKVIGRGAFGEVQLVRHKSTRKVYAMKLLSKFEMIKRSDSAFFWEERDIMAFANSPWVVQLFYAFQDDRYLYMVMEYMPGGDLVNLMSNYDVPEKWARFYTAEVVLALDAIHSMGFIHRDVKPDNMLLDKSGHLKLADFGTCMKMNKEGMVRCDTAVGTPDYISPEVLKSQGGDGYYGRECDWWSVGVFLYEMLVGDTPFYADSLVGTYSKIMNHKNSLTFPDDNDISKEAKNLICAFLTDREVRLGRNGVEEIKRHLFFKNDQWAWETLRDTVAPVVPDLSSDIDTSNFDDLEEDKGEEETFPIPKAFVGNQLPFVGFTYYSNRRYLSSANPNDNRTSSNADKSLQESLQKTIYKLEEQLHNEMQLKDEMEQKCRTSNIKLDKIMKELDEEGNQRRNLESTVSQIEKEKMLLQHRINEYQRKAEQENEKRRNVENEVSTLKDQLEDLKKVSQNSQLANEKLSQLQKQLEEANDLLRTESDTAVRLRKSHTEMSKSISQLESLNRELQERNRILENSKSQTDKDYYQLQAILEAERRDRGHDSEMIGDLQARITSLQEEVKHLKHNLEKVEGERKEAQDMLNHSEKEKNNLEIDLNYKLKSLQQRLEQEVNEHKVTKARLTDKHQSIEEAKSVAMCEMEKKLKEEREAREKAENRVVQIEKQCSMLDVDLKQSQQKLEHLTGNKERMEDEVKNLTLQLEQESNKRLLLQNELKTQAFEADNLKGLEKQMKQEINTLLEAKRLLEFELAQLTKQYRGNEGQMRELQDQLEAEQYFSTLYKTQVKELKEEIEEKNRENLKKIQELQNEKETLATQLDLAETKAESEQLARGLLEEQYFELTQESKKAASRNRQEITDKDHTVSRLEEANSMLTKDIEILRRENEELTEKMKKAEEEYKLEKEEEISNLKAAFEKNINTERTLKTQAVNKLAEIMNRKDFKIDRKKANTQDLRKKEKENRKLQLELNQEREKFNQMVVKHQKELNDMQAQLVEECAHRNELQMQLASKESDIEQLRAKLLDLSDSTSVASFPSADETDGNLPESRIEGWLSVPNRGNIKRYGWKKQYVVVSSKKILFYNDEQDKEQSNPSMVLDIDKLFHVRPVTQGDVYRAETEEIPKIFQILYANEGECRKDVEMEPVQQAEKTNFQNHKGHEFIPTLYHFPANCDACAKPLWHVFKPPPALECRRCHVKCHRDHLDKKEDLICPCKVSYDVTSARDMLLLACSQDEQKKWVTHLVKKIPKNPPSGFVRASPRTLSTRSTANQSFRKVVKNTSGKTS
structure (smiles),measurement,setting,value
CN1CCN(Cc2ccc(-c3cc4ncnc(Nc5ccc(OCc6cccc(F)c6)c(Cl)c5)c4s3)o2)CC1,inhibition,[1],1.46% and 6.95%
same,inhibition,[2],1.42% and 1.16%
same,inhibition,[3],1.76% and 1.19%
same,inhibition,[4],1.25% and 2.92%
same,inhibition,[5],0.89% and 4.95%
same,inhibition,[6],0.98% and 1.08%
same,inhibition,[7],2.27% and 3.9%
same,inhibition,[8],3.21% and 5.57%
same,inhibition,[9],6.44% and 7.02%
same,inhibition,[10],2.14% and 5.13%
same,inhibition,[11],4.28% and 7.23%
same,inhibition,[12],2.56% and 5.35%
same,inhibition,[13],4.4% and 6.3%
same,inhibition,[14],2.05% and 4.47%
same,inhibition,[15],1.78% and 7.9%
same,inhibition,[16],0.82% and 2.4%
same,inhibition,[17],0.79% and 5.44%
same,inhibition,[18],1.82% and 3.39%
same,inhibition,[19],1.45% and 5.71%
same,inhibition,[20],1.65% and 1.83%
